Screening results as filed in PubChem.
PriA SSB inh: K. pneumoniae PriA-SSBct interaction inhibition | inhibition, % at 33 µM | AlphaScreen SSBct-PriA binding, biotinylated peptide | AID 1272365 | 430,000 tested, 0.6% active; in the data active = inhibition mostly above about 37%, no sharp cut-off; inactive = mostly below about 20%;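 also: plate controls were negative control peptide for no effect and reference peptide for full effect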
BioA inh: BioA (M. tuberculosis) enzyme inhibition | inhibition, % at 9.99 µM | 360,000 tested, 0.096% active | AID 602481 | purified M. tuberculosis BioA enzyme, plate reader; in the data active = inhibition above about 40%; inconclusive = no clear call, values can overlap the other calls
PrP UTR inh: suppresses PrP 5' UTR mRNA reporter expression; 340,000 tested, 0.35% active; inhibition, % (test concentration not listed); AID 488862; cell-based PrP 5' UTR mRNA reporter, plate reader; in the data active = inhibition above about 52%; also: 0 = median of the neutral control wells
Mtb hypoxia rep: reduces hypoxia-regulated biosensor signal in M. tuberculosis | M. tuberculosis hypoxia-regulated fluorescent reporter, fluorescence | fluorescence inhibition, % (concentration not given with the values) | 300,000 tested, 0.1% active; in the data active = fluorescence inhibition mostly above about 23%, no sharp cut-off; inactive = mostly below about 17%
TcdB inh: TcdB glycohydrolase inhibition; P18177; TcdB glycohydrolase enzymatic assay, plate reader; inhibition, % at 9.99 µM; 350,000 tested, 0.24% active; AID 652162; in the data active = inhibition above about 10%
Target sequence (P18177 whole entry, looked up): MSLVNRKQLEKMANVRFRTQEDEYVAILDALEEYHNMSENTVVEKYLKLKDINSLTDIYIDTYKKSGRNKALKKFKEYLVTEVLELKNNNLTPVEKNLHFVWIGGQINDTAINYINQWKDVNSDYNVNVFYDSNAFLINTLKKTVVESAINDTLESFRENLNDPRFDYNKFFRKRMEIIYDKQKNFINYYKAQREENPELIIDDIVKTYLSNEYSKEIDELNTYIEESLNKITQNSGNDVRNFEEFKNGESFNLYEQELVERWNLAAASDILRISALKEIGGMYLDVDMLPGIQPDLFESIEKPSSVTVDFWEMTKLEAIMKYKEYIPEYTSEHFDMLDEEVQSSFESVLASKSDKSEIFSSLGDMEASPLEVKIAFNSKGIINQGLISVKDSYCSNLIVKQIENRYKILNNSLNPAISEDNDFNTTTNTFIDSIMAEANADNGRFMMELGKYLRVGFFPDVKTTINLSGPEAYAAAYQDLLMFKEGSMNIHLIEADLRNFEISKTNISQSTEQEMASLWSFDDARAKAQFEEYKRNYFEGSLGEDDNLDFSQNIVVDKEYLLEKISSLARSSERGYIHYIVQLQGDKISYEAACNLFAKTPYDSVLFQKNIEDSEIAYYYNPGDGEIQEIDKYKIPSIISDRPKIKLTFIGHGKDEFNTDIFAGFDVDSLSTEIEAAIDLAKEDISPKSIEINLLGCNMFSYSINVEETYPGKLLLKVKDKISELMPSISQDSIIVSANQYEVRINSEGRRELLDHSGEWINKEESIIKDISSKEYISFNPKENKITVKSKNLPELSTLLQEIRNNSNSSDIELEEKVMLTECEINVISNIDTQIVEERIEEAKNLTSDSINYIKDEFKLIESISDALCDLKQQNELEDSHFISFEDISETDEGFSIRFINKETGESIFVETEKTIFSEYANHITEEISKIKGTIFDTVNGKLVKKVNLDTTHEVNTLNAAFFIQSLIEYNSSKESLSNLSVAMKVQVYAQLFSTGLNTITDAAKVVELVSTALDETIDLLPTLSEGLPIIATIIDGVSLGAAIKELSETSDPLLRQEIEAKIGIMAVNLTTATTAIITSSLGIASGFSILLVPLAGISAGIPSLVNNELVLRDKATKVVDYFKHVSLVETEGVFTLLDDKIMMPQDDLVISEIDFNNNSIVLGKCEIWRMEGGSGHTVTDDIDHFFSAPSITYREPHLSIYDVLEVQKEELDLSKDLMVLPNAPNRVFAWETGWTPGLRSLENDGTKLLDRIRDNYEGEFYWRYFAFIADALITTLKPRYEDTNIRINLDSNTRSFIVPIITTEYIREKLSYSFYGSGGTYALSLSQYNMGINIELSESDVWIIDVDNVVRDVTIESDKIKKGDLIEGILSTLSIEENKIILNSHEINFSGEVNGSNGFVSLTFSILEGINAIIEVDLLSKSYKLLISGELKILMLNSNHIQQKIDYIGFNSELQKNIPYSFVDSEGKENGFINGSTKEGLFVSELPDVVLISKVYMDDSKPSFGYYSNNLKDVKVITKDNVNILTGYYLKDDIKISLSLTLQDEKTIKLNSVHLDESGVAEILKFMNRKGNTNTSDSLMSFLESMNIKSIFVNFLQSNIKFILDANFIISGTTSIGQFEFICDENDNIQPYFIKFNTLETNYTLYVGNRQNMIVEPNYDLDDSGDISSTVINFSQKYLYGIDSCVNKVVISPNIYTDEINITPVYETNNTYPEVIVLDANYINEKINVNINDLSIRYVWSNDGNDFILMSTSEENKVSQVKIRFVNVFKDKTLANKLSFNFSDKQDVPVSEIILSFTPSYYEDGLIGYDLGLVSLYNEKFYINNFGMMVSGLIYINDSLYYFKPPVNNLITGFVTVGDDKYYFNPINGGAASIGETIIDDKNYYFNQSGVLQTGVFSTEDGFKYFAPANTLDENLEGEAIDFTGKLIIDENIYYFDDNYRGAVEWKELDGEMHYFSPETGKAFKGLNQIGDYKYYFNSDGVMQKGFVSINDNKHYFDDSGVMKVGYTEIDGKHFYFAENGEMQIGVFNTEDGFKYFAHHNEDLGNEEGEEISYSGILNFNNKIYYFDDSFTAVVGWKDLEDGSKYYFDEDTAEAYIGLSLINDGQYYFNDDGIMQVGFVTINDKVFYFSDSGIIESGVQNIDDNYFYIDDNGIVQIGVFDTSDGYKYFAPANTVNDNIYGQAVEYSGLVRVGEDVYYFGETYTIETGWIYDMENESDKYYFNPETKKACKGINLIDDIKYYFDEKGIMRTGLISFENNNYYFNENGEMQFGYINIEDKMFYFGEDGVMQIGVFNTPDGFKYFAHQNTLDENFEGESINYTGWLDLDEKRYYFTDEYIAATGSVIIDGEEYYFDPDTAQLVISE
FadD28 FP inh: M. tuberculosis FadD28 bisubstrate binding inhibition | AID 588549 | 360,000 tested, 0.22% active | inhibition, % at 12.5 µM | FadD28 bisubstrate probe binding, fluorescence polarization; in the data active = inhibition above about 8.5%, passing the limit was not always enough; inconclusive = no clear call, values can overlap the other calls
An asterisk follows results filed as active; ? = inconclusive; nt = no result given; + = active, no number. Only some compounds are listed: those with a hit (about 1% of all), similar ones and a draw of the others.

SMILES	PriA SSB inh	BioA inh	PrP UTR inh	Mtb hypoxia rep	TcdB inh	FadD28 FP inh
COc1ccc(C(=O)Nc2cccc([N+](=O)[O-])c2)cc1Br	-18.3	0.6	-32.5	nt	nt	-5.9
O=C(CSCc1ccc(Br)cc1)N/N=C/c1ccc(Sc2cccc3cccnc23)o1	+	nt	nt	nt	nt	nt
COc1ccc(N(CC(=O)NC2CCCC2)C(=O)Cn2nnc(-c3ccc(C)o3)n2)c(OC)c1	-2.3	-1.0	-14.2	-10.4	0.7	-3.8
CN=c1scc(-c2ccccc2F)n1/N=C/c1ccc(O)c(O)c1O	nt	-1.9	39.8	nt	-6.2	9.1*
C[C@H](CO)N1C[C@H](C)[C@H](CN(C)C(=O)c2ccccc2)Oc2cc(C#C[C@@H](C)O)ccc2S1(=O)=O	nt	1.2	nt	nt	0.1	nt
c1ccc(-c2nc(-c3ccco3)cs2)nc1	8.8	-0.4	-51.6	7.9	nt	-0.4
COCc1cc(C)nc(SCc2ccccc2Cl)c1C#N	-5.5	nt	-4.0	6.2	-0.3	-0.8
CCCN1CCCc2cc(CCNS(=O)(=O)c3ccc(OC)c(Cl)c3)ccc21	44.0*	nt	nt	nt	nt	nt
Cc1ccccc1-c1nnc(SCC(=O)NC2CCCCC2)o1	-8.3	nt	-1.0	-1.4	nt	-2.4
COc1ccccc1C(=O)NC(=S)Nc1cccc2cc(O)ccc12	41.8*	1.0	-1.0	-5.9	1.5	-2.7
CCOC(=O)C(C(=O)OCC)c1cc(Br)c2noc3c2c1C(=O)c1ccccc1-3	16.9	nt	-8.5	-5.1	nt	2.9
COc1cnc(-c2ccccn2)nc1Sc1ccc(C)cc1	-7.4	nt	-9.8	19.9	1.9	-9.3
COc1ccc(C(O)(C(C)C)C(CN2CCOCC2)c2ccccc2)cc1 (stereo unspecified)	7.6	-0.9	-9.2	5.9	21.3*	-4.3
O=C(CSc1ccc(-c2ccccc2)nn1)NCc1ccco1	-11.1	-3.2	-24.3	-2.3	nt	-2.4
Cn1cnnc1SCc1ccc(O)c2ncccc12	125.0*	nt	nt	nt	nt	nt
Cc1ccc(C2C3C(=O)N(c4ccccc4)C(=O)C3N3CCCN23)cc1 (stereo unspecified)	-7.0	nt	-29.1	-17.2	-0.2	-3.1
Nc1ncnc2c1ncn2[C@@H]1O[C@H](CNCc2ccc(OCc3ccccc3)cc2)[C@@H](O)[C@H]1O	-14.5	-1.9	-16.1	4.1	0.9	?
Cc1ccc2sc(N(CCCn3ccnc3)C(=O)c3ccco3)nc2c1C	87.8*	nt	nt	nt	nt	nt
c1ccc(-c2noc(-c3ccco3)n2)nc1	-18.6	-2.7	-14.6	5.2	nt	-0.4
C[C@H](CO)N1C[C@H](C)[C@@H](CN(C)Cc2cccnc2)Oc2ncc(C#Cc3ccccn3)cc2C1=O	nt	4.1	nt	nt	-1.1	nt
Fc1ccccc1Nc1nc(-c2ccccn2)cs1	77.1*	nt	nt	nt	nt	nt
COc1cc(OC)cc(-c2cc(N)n(S(=O)(=O)c3cccc4nsnc34)n2)c1	39.0*	nt	-26.5	-9.7	0.9	-4.2
N/C(=N\N=C/c1ccc(-c2ccc(O)c(C(=O)O)c2)o1)N[N+](=O)[O-]	nt	2.1	-21.4	nt	nt	12.3*
CCCCCC(=O)c1ccc(O)c2ncccc12	129.5*	nt	nt	nt	nt	nt
COc1ccc(C(=O)NN=Cc2cccc3cccnc23)cc1	79.8*	nt	nt	-5.3	nt	nt
SMILES	PriA SSB inh	BioA inh	PrP UTR inh	Mtb hypoxia rep	TcdB inh	FadD28 FP inh
CC(=O)N1CCN(S(=O)(=O)c2cccc(C(=O)NNC(=O)Cn3ccc(C(F)(F)F)n3)c2)CC1	2.4	nt	-17.5	9.3	2.3	-1.6
O=C(C[C@@H]1CC[C@@H]2[C@H](COC[C@@H](O)CN2C(=O)c2ccccc2F)O1)NCc1ccc(-c2ccccc2)cc1	nt	-1.7	nt	nt	nt	nt
COc1ccc(NC(=O)CSc2nccn2Cc2ccccc2)cc1	45.6*	0.5	-34.8	-4.1	0.5	0.3
CC(C)(C)C(=O)C1=C(O)C(=O)N(c2ccccc2)C1c1ccccc1 (stereo unspecified)	-19.8	-0.5	-10.6	4.4	21.9*	-0.3
O=C1C(=Cc2ccc(Br)o2)C(=O)c2ccccc21	37.1	1.1	-24.3	17.8	nt	40.8*
Nc1ccc(S(=O)(=O)c2cc(O)c3ccccc3c2O)cc1	1.8	nt	-20.1	nt	-0.3	9.5*
COc1cc(-c2noc(C)c2-c2ccc3[nH]ccc3c2)cc(OC)c1OC	-0.7	-0.9	-17.2	nt	nt	-11.8
O=C(C[n+]1ccccc1)N/N=C/c1cc(Br)cc(Br)c1O	nt	-0.7	nt	nt	nt	0.2
CCOc1ccccc1-n1c(=S)sc2c(=O)n(-c3ccc(F)cc3)c(SCC(=O)O)nc21	2.4	-0.8	-21.6	3.9	19.8*	nt
Cc1onc(-c2ccccc2)c1C(=O)NCc1ccco1	-13.5	-0.6	-31.8	7.9	nt	0.3
CC(C)NC(=O)N1CC[C@@H]2[C@H]1c1cc(-c3ccc(F)cc3)ccc1N(C)[C@H]2CO	nt	nt	nt	nt	11.8*	nt
CCC(=O)Nc1nnc(S(=O)(=O)N2c3ccccc3CC2C)s1 (stereo unspecified)	100.5*	-0.9	-11.1	2.1	1.9	-1.1
COc1ccc(Cl)cc1NC(=O)CSc1nnc(-c2ccco2)o1	-0.6	1.8	-3.9	3.7	18.8*	-0.7
CN(C)c1ccc(C=NN2C(=S)SC(C)(C)C2N(O)C(=O)Nc2ccc([N+](=O)[O-])cc2)cc1 (stereo unspecified)	45.5*	nt	nt	nt	nt	nt
COc1ccc(-c2csc(/C(C#N)=C\c3ccc(O)c([N+](=O)[O-])c3)n2)cc1OC	-13.8	4.9	-14.7	17.8	0.9	9.5*
CN=c1scc(-c2cccs2)n1N=Cc1ccc(O)c(O)c1O	60.5	nt	nt	3.5	nt	nt
CN1C(=O)Cc2cc(NC(=O)c3ccc(-c4ccsc4)cc3)ccc21	58.0*	nt	nt	nt	nt	nt
Cn1cc(S(=O)(=O)CC(=O)Nc2ccc(Br)cc2)c2ccccc21	-20.4	0.1	-10.6	1.8	3.2	-1.4
Fc1ccc(F)c(C2=NNC(=Nc3ccccc3F)SC2)c1	38.0	-1.1	-71.3	12.6	1.5	-5.1
O=C(CCNc1ccc(Cc2ccncc2)cc1)c1ccc([N+](=O)[O-])cc1	46.9*	nt	-6.4	-1.7	-0.7	-0.2
COc1ccc(OC)c(-c2cc(C(=O)NCCc3nc(-c4ccco4)cn3C)n(C)n2)c1	35.0*	nt	nt	nt	nt	nt
CC(C)(C)c1ccc(-c2nnc3sc(-c4cnccn4)nn23)cc1	51.0*	nt	nt	nt	nt	nt
Cc1cccc2cncc(OCc3nnc(SC(F)F)n3C)c12	-10.1	nt	-16.8	-6.2	1.5	0.4
CCOc1ccc(Br)cc1C(=O)N/N=C/c1c[nH]c2ccccc12	nt	-0.6	-4.4	nt	-11.3	0.2
N/C(=N\OC(=O)c1cccc2ccccc12)c1ccccn1	nt	-2.3	-61.4	nt	1.4	-3.4
SMILES	PriA SSB inh	BioA inh	PrP UTR inh	Mtb hypoxia rep	TcdB inh	FadD28 FP inh
c1cnn2c(-c3ccc4c(c3)CCO4)cnc2c1	nt	11.8	nt	nt	-0.4	-1.4
COc1ccc(C(=O)Nc2ccc3c(c2)N(C(=O)C2CCCO2)CC3)c(OC)c1OC (stereo unspecified)	6.0	nt	nt	nt	nt	nt
CN=c1scc(-c2ccco2)n1/N=C/c1ccc(O)c(O)c1	nt	nt	-40.5	nt	0.1	11.3*
O=C(CSc1nccn1Cc1ccc(Cl)cc1)Nc1ccc2c(c1)OCCO2	42.0*	nt	nt	nt	nt	nt
COC(=O)c1ccc(C)c(-n2c(N)c(C(=O)Nc3ccccc3C)sc2=S)c1	39.0*	nt	nt	nt	nt	nt
CCOC(=O)c1sc2nc(OCCN3CCOCC3)cc(C)c2c1N	nt	nt	nt	nt	11.9*	nt
Nc1c(C(=O)NCc2ccc3c(c2)OCO3)sc(=S)n1Cc1ccco1	19.0	nt	nt	nt	nt	nt
